Data: PubChem BioAssay (NCI)
Compounds without any hit were thinned out: in the full panel of roughly 83,000, 20% have a hit.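 Note: values are percent growth. 100 is the growth of untreated cells, values between 100 and 0 indicate rising inhibition; between -100 and 0 indicates cell death.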 Activity calls are given as the source filed them. How the source made its calls: active means growth percent below 10; inactive means the rest.

What was measured:
Assay in all cases: NCI-60 one-dose screen, 48 h (100 = growth as untreated, 0 = no growth, -100 = all killed)
Conditions in all cases: 10 µM unless noted
[1] = system: DU-145 prostate
[2] = system: K-562 leukemia
[3] = system: MALME-3M melanoma
[4] = system: MDA-MB-231 breast
[5] = system: RXF 393 renal
[6] = system: SF-268 CNS
[7] = system: SF-295 CNS
[8] = system: SF-539 CNS
[9] = system: UACC-257 melanoma
[10] = system: M14 melanoma
[11] = system: HCT-15 colon
[12] = system: HT29 colon
[13] = system: SNB-75 CNS
[14] = system: SNB-19 CNS
[15] = system: U251 CNS
[16] = system: PC-3 prostate
[17] = system: SK-MEL-5 melanoma
[18] = system: UACC-62 melanoma
[19] = system: LOX IMVI melanoma
[20] = system: SK-MEL-28 melanoma

Measured: growth

CCOC(=O)CC[C@H](NC(=O)c1ccc(NC)c2ccccc12)C(=O)OCC
inactive: [1] 104% | [2] 92.9% | [3] 114% | [4] 97.9% | [5] 111% | [6] 100% | [7] 101% | [8] 98.1% | [9] 86.1% | [10] 99.5% | [11] 96.1% | [12] 105% | [13] 91.8% | [14] 92.4% | [15] 97.8% | [16] 80.2% | [17] 97.2% | [18] 89.7% | [19] 93.8% | [20] 103%

Cc1c(Cl)cccc1NC(=O)c1sc2nc3c(cc2c1N)CCCCC3
inactive: [1] 15.6% | [3] 68.9% | [4] 48.4% | [5] 22.8% | [6] 54.2% | [7] 32% | [8] 13.9% | [9] 67% | [11] 30.1% | [14] 34.2% | [15] 24.2% | [16] 37.9% | [17] 45.8% | [18] 39.6% | [19] 41.8% | [20] 72.6%
active: [2] 8.36% | [10] 2.84% | [12] 9.15% | [13] 9.95%

CCOC(=O)c1c(C)nc2c(c1N)/C(=C/c1ccccn1)C(=O)N2Cc1ccccc1
active: [2] -16% | [5] -76.4% | [10] 0.865% | [11] -58.9% | [12] -18.6% | [14] 0.719% | [15] -87.4% | [16] 2.04% | [18] 4.68% | [19] -88.4% | [20] -2.42%
inactive: [1] 12.6% | [3] 31.4% | [4] 14.1% | [6] 16.7% | [7] 65.6% | [8] 11.1% | [9] 35.1% | [13] 68.6% | [17] 41.2%

Cc1ccc(C(=O)/C(=C/c2ccc([N+](=O)[O-])cc2)S(=O)Cc2ccccc2)cc1 (stereo not given)
active: [1] 4.09% | [2] 4.71% | [3] -13.8% | [4] -2.07% | [5] -81.6% | [8] -43.5% | [10] -26.1% | [11] -8.82% | [12] -21% | [16] -0.822% | [18] -54.9% | [19] -82.1%
inactive: [6] 35.8% | [7] 82.3% | [9] 65.9% | [13] 43.4% | [14] 34.8% | [15] 13.4% | [17] 37.8% | [20] 17.1%

COc1ccc(NC(=O)c2ccc(Nc3ncnc4[nH]c(C)c(C)c34)cc2)cc1
inactive: [1] 107% | [2] 105% | [3] 114% | [4] 104% | [5] 105% | [6] 91.4% | [7] 96.6% | [8] 97.5% | [9] 101% | [10] 110% | [11] 103% | [12] 103% | [13] 93.5% | [14] 105% | [15] 101% | [16] 109% | [17] 98.6% | [18] 99.6% | [19] 104% | [20] 102%

CCCCn1c(=O)c(/C=C/C(=O)/C=C/c2cc3ccccc3n(CCCC)c2=O)cc2ccccc21
active: [1] -7.95% | [2] 3.37% | [3] 8.02% | [4] -18.8% | [5] -89.9% | [6] 7.91% | [7] 3.65% | [8] -7.12% | [9] -24% | [10] -29.9% | [11] 1.62% | [12] -88.9% | [15] -48.3% | [16] 1.47% | [17] -74.5% | [18] -43.8% | [19] -80.3% | [20] -8.48%
inactive: [13] 48.8% | [14] 16.2%

O=C(CCc1nnc2sc(OCc3ccccc3)nn12)c1nc2ccc([N+](=O)[O-])cc2[nH]1
inactive: [1] 103% | [2] 87.7% | [3] 96.1% | [4] 95.7% | [5] 123% | [6] 94.5% | [7] 97% | [8] 98.4% | [9] 106% | [10] 102% | [11] 108% | [12] 107% | [13] 103% | [14] 108% | [15] 99.8% | [16] 94.4% | [17] 110% | [18] 96.6% | [19] 91.3% | [20] 115%

O=C1CC(c2ccc(O)c(O)c2)Oc2cc(O)c([C@@H]3O[C@H](CO)[C@@H](O)[C@H](O)[C@H]3O)c(O)c21 (stereo not given in full)
inactive: [1] 105% | [2] 96.8% | [3] 110% | [4] 101% | [5] 103% | [6] 102% | [7] 103% | [8] 100% | [9] 106% | [10] 102% | [11] 102% | [12] 103% | [13] 102% | [14] 102% | [15] 98.1% | [16] 97.3% | [17] 103% | [18] 105% | [19] 104% | [20] 107%

CSc1nc(-c2cccs2)c2c(N)[nH]nc2n1
inactive: [1] 107% | [2] 88.4% | [3] 121% | [4] 97.9% | [5] 114% | [6] 105% | [7] 102% | [8] 93% | [9] 114% | [10] 126% | [11] 99.6% | [12] 93.2% | [13] 93.7% | [14] 106% | [15] 98.9% | [16] 93.6% | [17] 101% | [18] 93.7% | [19] 93.3% | [20] 114%

[2H]c1nc(Nc2ncc3cc(C(=O)N(C)C)n(C4CCCC4)c3n2)c([2H])c([2H])c1N1C([2H])([2H])C([2H])([2H])NC([2H])([2H])C1([2H])[2H]
inactive: [1] 88.4% | [2] 53.2% | [3] 62.4% | [4] 51% | [5] 62.9% | [6] 75.3% | [7] 72.1% | [8] 71.5% | [9] 60% | [10] 70.7% | [11] 79.9% | [12] 27.6% | [13] 69.7% | [14] 61.5% | [15] 56.1% | [16] 54.6% | [17] 72.3% | [18] 64.6% | [19] 40.2% | [20] 84.2%

C[C@H]1[C@H](C)CC[C@]2(C(=O)OCCCC[P+](c3ccccc3)(c3ccccc3)c3ccccc3)CC[C@]3(C)C(=CC[C@@H]4[C@@]5(C)CC[C@H](OC(=O)C(Cl)Cl)C(C)(C)[C@@H]5CC[C@]43C)[C@H]12
active: [1] -35.2% | [2] -57.4% | [3] -85.2% | [4] -68.8% | [5] -91.4% | [6] -31.8% | [7] -77.9% | [8] -78.8% | [9] -78.9% | [10] -82.7% | [11] -68.8% | [12] -55.5% | [13] -24.5% | [14] -56.1% | [15] -88.6% | [16] -60.8% | [17] -100% | [18] -67.8% | [19] -99.6% | [20] -77.4%

C/C(=C\c1cnc(C)s1)[C@@H]1C[C@@H]2O[C@@H]2CCC[C@H](C)[C@H](O)[C@@H](C)C(=O)C(C)(C)[C@@H](O)CC(=O)O1
active: [1] 2.1% | [7] 7.05% | [8] 7.63% | [12] 8.92% | [13] -1.96%
inactive: [2] 11.8% | [3] 54.6% | [4] 41.3% | [5] 18.1% | [6] 51.7% | [9] 76.1% | [10] 22.1% | [11] 23% | [14] 44% | [15] 24.5% | [16] 34.2% | [17] 34.3% | [18] 51% | [19] 46.4% | [20] 75.1%

CCCCCOC(=O)c1ccccc1O
inactive: [1] 107% | [2] 99.9% | [3] 109% | [4] 110% | [5] 123% | [6] 105% | [7] 98% | [8] 99.7% | [9] 94.3% | [10] 97.4% | [11] 97.4% | [12] 96.5% | [13] 83.1% | [14] 106% | [15] 101% | [16] 86.9% | [17] 103% | [18] 97.9% | [19] 104% | [20] 110%

Nc1c(C(=O)Nc2ccccn2)sc2nc3c(cc12)CCCCCC3
inactive: [1] 11.4% | [3] 20.7% | [4] 49.4% | [6] 35.6% | [9] 49.5% | [11] 20.2% | [14] 22.3% | [15] 16% | [16] 20.9% | [18] 24.8% | [19] 36.2% | [20] 51.2%
active: [2] 7.85% | [5] -8.82% | [7] 0.944% | [8] 6.92% | [10] 7.38% | [12] 3.49% | [13] -1.5% | [17] 9.47%

CC1=C/C(=N\N=C2/C=C(C)CC(C)(C)C2)CC(C)(C)C1
inactive: [1] 105% | [2] 86.9% | [3] 96.4% | [4] 106% | [5] 114% | [6] 93.4% | [7] 102% | [8] 105% | [9] 90.2% | [10] 103% | [11] 106% | [12] 91.8% | [13] 94.9% | [14] 102% | [15] 96% | [16] 94.8% | [17] 99% | [18] 93.8% | [19] 100% | [20] 116%
